Relative cell viability data for ten compounds are collected here from the supplement of paper PMC9492666.

The structures appear in SMILES notation.
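Note: viability read out with the CCK-8 kit in 96-well plates, screening a set of 303 compounds acting on lipid metabolism targets.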

This assay relates to MDA-MB-231. The assay can be described thus: relative cell viability, compound alone, vs DMSO (fraction of DMSO control); higher = less growth inhibition. To be noted: 72 h.
Take `O=C(O)CCn1c2c(c3ccccc31)C[C@H](NS(=O)(=O)c1ccc(F)cc1)CC2` [Ramatroban]: the relative cell viability was found to be 0.841.

Compound `NC(=O)c1cccc(-c2cccc(OC(=O)NC3CCCCC3)c2)c1` yielded a relative cell viability of 1.02. Then `COc1cc(C(C)=O)ccc1O` [Acetovanillone], with 0.891; and `CC(C)=CCC[C@](C)(O[C@@H]1O[C@H](CO)[C@@H](O)[C@H](O)[C@H]1O)[C@H]1CC[C@]2(C)[C@@H]1[C@H](O)C[C@@H]1[C@@]3(C)CC[C@H](O[C@@H]4O[C@H](CO)[C@@H](O)[C@H](O)[C@H]4O[C@@H]4O[C@H](CO)[C@@H](O)[C@H](O)[C@H]4O)C(C)(C)[C@@H]3CC[C@]12C` [Ginsenoside Rd], with 0.896; and `C=C(C)[C@@H]1CC[C@]2(CO)CC[C@]3(C)[C@H](CC[C@@H]4[C@@]5(C)CC[C@H](O)C(C)(C)[C@@H]5CC[C@]43C)[C@@H]12` [Betulin], with 0.907. Compound `Nn1nnc2ccccc21` [1-Aminobenzotriazole] came in with a relative cell viability of 0.937. Consider `CC(C)(Oc1ccc(C(=O)c2ccc(Cl)cc2)cc1)C(=O)O` [Fenofibric acid], for which the relative cell viability was determined as 0.842. `O=C(c1ccc(-c2nc3ccc(F)cc3o2)cc1)N1CCN(C(=O)C2(O)CC2)CC1` had a relative cell viability of 0.918. Consider `CC(C)=CCC(O)C1=CC(=O)c2c(O)ccc(O)c2C1=O` (single isomer, unassigned; (+)) [(+)-Shikonin], for which the relative cell viability is 0.529. In turn, `NC(N)=N/N=C/c1cccc(Cl)c1Cl` [Raphin1 acetate] showed a relative cell viability of 0.822.
